Data as given in PubChem BioAssay (NCATS).
Records with an inconclusive call do not appear. Entries that show only a call come without a potency. Active and inactive are the calls of the source. The call rests on the fitted dose curve; in most records, active means well fitted cell-killing curve with a large enough effect; inconclusive means small, poorly fitted or top-dose-only effect; inactive means flat fitted curve, though single readings scatter.
Potency means the concentration at half of the fitted maximal effect.

Assay: Cell Viability - LYMP2-024 (AID 988); further: nearly all actives have a fitted effect of over 60% in size
Conditions: LYMP2-024 lymphoblastoid cell viability; series mostly up to 92.2 µM
Text: NIH Chemical Genomics Center [NCGC]
NIH Molecular Libraries Screening Centers Network [MLSCN]
National Institutes of Environmental Health Sciences [NIEHS]
National Toxicology Program [NTP]
We have developed a 1536-well cell-based assay for quantitative high throughput screening (qHTS) against a number of cell lines to determine in vitro cytotoxicity of small molecules. This particular assay uses a human lymphoblastoid cell line (LYMP2-024) purchased from Coriell Institute for Medical Research.
NCGC Assay Protocol Summary:
The CellTiter-Glo luminescent cell viability assay (Promega) is a homogeneous method to measure the number of viable cells in culture. The end point readout of this assay is based on quantitation of intracellular ATP, an indicator of metabolic activity, using the luciferase reaction. Luciferase catalyzes the oxidation of beetle Luciferin to oxyluciferin and light in the presence of ATP. The luminescent signal is proportional to amount of ATP present.
Using the CellTiter-Glo luminescent cell viability assay, the amount of cellular ATP was measured in the lymphoblastoid cell line with complete culture medium following compound treatment for 24 hours. The assay was performed in opaque white Kalypsys 1536-well plates. In the screen, tetraoctylammonium bromide was used as positive control. Library compounds were measured for their ability to cause acute toxicity in the cell line, as reflected by a decrease in intracellular ATP levels, in a concentration-dependent manner. […] AC50 values were determined from concentration-response data modeled with the standard Hill equation.
qHTS protocol for CellTiter Glo lymphoblastoid cellular assay
[Step] [Parameter] [Value] [Description]
1. Reagent; 5 uL; 2500 lymphoblastoid cells/well
2. Time; 5 hr; 37 C incubation
4. Controls; 23 nL; Tetraoctylammonium bromide 6.4pM to 92 uM
5. Time; 24 hr; 37 C incubation
6. Reagent; 5 uL; CellTiter Glo reagent
7. Time; 30 min; Room Temperature
8. Detection; Luminescence; Viewlux plate reader
Keywords: cell viability, cytotoxicity, lymphoblastoid cell line, luminescence, NTPHTS, NTPHTS_NCGC, NIEHS, DSSTox, MLSMR, MLSCN, NIH Roadmap, qHTS, NCGC
For `CC(C)(C)C(O)(CCc1ccc(Cl)cc1)Cn1cncn1` (stereo not given), the Potency was “inactive”. For `Clc1ccc(C(Cl)(Cl)Cl)c(Cl)c1`, the Potency was “inactive”. In the case of `c1ccc(P(c2ccccc2)c2ccccc2)cc1`, the Potency is reported as “inactive”. In the case of `CCCC[N+](=O)[O-]`, the Potency is reported as “inactive”. In the case of `CCCCCC[N+](=O)[O-]`, the Potency is reported as “inactive”. In the case of `Oc1cccc(Cl)c1Cl`, the Potency is reported as “inactive”. With `c1ccoc1` the Potency was “inactive”. In the case of `C=CCc1cc(OC)c2c(c1)OCO2`, the Potency is reported as “inactive”. In the case of `C=C(C)CCl`, the Potency is reported as “inactive”. For `ClCCCCl`, the Potency was “inactive”. For `ClCC(Cl)CCl`, the Potency was “inactive”. In the case of `CCN(CC)CCO`, the Potency is reported as “inactive”. For `O=C(O)CBr`, the Potency was “inactive”. For `C=CCCC#N`, the Potency was “inactive”. With `CC(C)(Cl)[N+](=O)[O-]` the Potency was “inactive”. With `O=S(=O)(Cl)c1ccccc1` the Potency was “inactive”. With `Cl/C=C/Cl` the Potency was “inactive”. With `O=C(Cl)OCc1ccccc1` the Potency was “inactive”. In the case of `CC12CC1(C)C(=O)N(c1cc(Cl)cc(Cl)c1)C2=O` (stereo not given), the Potency is reported as “inactive”. In the case of `Clc1ccc(C(Cl)(Cl)Cl)cc1Cl`, the Potency is reported as “inactive”. For `Clc1ccc(Cl)c(Cl)c1`, the Potency was “inactive”. With `c1ccc2c(c1)CCNC2` the Potency was “inactive”. With `O=P(OCCCl)(OCCCl)OCCCl` the Potency was “inactive”. With `CCN(CC)N=O` the Potency was “inactive”. With `ClCc1ccccc1` the Potency was “inactive”. With `OCCCCO` the Potency was “inactive”. With `NC1CCC(CC2CCC(N)CC2)CC1` (stereo not given) the Potency was “inactive”. For `OC[P+](CO)(CO)CO`, the Potency was 7.94 µM (active). For `Cc1ccc(N)cc1N`, the Potency was “inactive”. For `C=CC#N`, the Potency was “inactive”. In the case of `O=C(O)C(Cl)(Cl)Br`, the Potency is reported as “inactive”. For `O=Cc1ccc2c(c1)OCO2`, the Potency was “inactive”. With `[N-]=[N+]=[N-]` the Potency was “inactive”. For `BrC(Br)Br`, the Potency was “inactive”. For `O=Cc1ccc(Cl)cc1Cl`, the Potency was “inactive”. With `CN1CSC(=S)N(C)C1` the Potency was 12.6 µM (active). In the case of `Nc1cc(Cl)ccc1Cl`, the Potency is reported as “inactive”. With `CCOP(=S)(OCC)SCCSCC` the Potency was “inactive”. In the case of `Clc1cc(Cl)c(Cl)c(Cl)c1`, the Potency is reported as “inactive”. For `CN(C)c1ccc(N=Nc2ccccc2)cc1`, the Potency was “inactive”.
